In PMC7862700, “An all-to-all approach to the identification of sequence-specific readers for epigenetic DNA modifications on cytosine”:

Legend:
Assay in all cases: DAPPL (digital affinity profiling via proximity ligation, sequencing); 10 mM Tris-HCl pH 7.5, 50 mM NaCl, 1 mM DTT, 4% glycerol, room temperature, 30 min; GST-TFs on glutathione beads, 16-mer random dsDNA library, 0.1% formaldehyde crosslink after washing; high values mean tight binding
[1] = biological target: T1, FLI1 (Homo sapiens, UniProt Q01543 1-452); conditions: protein: recombinant; tags: N-terminal GST; dsDNA, one strand shown
T1 sequence: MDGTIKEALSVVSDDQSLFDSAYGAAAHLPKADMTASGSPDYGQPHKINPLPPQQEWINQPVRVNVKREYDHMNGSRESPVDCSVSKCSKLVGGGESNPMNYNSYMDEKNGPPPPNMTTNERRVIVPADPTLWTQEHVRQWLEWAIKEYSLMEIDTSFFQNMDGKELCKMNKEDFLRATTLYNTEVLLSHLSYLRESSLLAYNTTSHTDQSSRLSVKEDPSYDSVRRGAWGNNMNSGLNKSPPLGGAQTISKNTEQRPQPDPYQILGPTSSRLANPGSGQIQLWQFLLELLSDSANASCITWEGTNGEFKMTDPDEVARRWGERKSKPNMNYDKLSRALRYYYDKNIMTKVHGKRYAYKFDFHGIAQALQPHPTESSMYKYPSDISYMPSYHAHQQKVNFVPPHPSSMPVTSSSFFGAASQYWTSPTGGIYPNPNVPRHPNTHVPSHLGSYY
In short: (§1)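 A tag-only sample was pooled with DNA-barcoded human transcription factors that had been expressed in yeast as GST fusions and captured on glutathione beads. The pools were incubated for 30 min at room temperature with 200 nmole of a random double-stranded 16-mer DNA library in Tris/NaCl/DTT/glycerol buffer, then washed, crosslinked with 0.1% formaldehyde, proximity-ligated (BsaI/T4 ligase, 1 h, 37 °C), PCR-amplified and sequenced on an Illumina NextSeq500. Binding signal is each hexamer's read frequency for a factor divided by its frequency for the tag-only sample.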

[2] = biological target: T2, ELK1 (Homo sapiens, UniProt P19419 1-428); conditions: protein: recombinant; tags: N-terminal GST; dsDNA, one strand shown
T2 sequence: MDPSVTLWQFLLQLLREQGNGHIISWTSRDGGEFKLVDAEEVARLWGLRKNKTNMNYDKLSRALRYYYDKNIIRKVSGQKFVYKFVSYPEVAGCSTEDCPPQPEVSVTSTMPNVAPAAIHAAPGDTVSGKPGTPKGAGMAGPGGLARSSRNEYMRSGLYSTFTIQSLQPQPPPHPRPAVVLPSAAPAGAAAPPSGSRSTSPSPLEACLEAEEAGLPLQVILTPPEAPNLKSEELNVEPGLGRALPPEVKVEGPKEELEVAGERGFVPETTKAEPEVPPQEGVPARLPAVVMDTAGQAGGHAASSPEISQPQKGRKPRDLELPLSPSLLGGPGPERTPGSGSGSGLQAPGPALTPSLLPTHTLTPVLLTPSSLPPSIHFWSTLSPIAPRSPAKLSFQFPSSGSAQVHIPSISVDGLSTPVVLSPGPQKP
In short: as §1

[3] = biological target: T3, GABPA (Homo sapiens, UniProt Q06546 1-454); conditions: protein: recombinant; tags: N-terminal GST; dsDNA, one strand shown
T3 sequence: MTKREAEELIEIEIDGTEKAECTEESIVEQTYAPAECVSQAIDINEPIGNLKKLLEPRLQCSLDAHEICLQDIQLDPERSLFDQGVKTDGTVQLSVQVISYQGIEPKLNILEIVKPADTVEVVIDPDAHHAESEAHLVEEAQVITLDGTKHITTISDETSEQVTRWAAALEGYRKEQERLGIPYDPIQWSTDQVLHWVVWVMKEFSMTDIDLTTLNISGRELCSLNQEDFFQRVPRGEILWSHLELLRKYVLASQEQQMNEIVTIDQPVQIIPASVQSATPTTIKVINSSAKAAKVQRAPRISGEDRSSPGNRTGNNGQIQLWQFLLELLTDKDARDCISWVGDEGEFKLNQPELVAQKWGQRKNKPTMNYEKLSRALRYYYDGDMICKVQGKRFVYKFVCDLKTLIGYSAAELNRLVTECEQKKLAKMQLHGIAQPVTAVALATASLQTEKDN
In short: as §1

[4] = biological target: T4, ERG (Homo sapiens, UniProt P11308 1-479); conditions: protein: recombinant; tags: N-terminal GST; dsDNA, one strand shown
T4 sequence: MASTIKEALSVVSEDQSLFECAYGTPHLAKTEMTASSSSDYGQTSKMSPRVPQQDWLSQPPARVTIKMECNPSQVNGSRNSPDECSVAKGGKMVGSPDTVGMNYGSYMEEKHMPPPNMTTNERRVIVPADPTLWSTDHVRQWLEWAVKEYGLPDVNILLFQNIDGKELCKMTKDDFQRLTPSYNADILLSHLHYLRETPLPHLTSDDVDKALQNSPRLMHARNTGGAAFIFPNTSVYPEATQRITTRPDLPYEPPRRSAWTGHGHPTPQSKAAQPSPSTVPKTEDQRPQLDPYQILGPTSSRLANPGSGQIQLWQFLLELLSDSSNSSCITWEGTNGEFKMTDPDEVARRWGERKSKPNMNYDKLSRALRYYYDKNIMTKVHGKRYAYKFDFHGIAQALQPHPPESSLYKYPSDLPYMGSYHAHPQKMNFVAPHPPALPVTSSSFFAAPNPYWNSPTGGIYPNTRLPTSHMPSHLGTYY
In short: as §1

[5] = biological target: ELF1 (Homo sapiens, UniProt P32519 1-619); conditions: protein: recombinant; tags: N-terminal GST; dsDNA, one strand shown
ELF1, sequence (P32519 whole entry): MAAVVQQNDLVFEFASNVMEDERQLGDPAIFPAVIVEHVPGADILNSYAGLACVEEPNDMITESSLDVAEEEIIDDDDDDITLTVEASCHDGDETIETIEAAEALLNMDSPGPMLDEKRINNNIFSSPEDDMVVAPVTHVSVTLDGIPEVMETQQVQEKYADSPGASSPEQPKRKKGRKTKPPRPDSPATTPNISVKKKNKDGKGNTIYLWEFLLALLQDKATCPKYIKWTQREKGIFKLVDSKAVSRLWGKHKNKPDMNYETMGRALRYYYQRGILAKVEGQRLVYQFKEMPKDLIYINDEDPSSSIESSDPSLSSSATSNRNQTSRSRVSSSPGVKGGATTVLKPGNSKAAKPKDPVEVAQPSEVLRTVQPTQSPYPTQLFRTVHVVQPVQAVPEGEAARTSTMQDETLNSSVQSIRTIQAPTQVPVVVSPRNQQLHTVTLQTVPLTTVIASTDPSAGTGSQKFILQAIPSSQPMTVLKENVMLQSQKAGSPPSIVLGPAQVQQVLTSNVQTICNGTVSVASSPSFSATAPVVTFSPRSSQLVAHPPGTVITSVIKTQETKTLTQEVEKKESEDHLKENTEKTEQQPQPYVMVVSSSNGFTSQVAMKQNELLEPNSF
In short: as §1

[6] = biological target: T5, EHF (Homo sapiens, UniProt Q9NZC4 1-300); conditions: protein: recombinant; tags: N-terminal GST; dsDNA, one strand shown
T5 sequence: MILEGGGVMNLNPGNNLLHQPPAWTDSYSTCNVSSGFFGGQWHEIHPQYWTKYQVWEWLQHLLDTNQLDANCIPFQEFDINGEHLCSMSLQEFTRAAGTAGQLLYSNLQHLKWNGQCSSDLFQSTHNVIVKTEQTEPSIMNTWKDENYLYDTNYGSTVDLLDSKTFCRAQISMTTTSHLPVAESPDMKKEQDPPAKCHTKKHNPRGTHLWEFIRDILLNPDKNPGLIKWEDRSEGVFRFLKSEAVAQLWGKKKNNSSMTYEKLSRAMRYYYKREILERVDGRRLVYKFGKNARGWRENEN
In short: as §1

[7] = biological target: SPI1 (Homo sapiens, UniProt P17947 1-270); conditions: protein: recombinant; tags: N-terminal GST; dsDNA, one strand shown
In short: as §1

[8] = biological target: SPIB (Homo sapiens, UniProt Q01892 1-262); conditions: protein: recombinant; tags: N-terminal GST; dsDNA, one strand shown
SPIB, sequence (Q01892 whole entry): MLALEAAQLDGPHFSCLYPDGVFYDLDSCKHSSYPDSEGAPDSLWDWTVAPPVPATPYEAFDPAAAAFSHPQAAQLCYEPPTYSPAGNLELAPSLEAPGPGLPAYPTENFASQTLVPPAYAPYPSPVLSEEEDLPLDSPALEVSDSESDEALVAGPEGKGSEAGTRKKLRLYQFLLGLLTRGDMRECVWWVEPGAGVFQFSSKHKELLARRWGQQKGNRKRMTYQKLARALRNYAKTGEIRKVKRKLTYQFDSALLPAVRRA
In short: as §1

[9] = biological target: T6, ELK3 (Homo sapiens, UniProt P41970 1-407); conditions: protein: recombinant; tags: N-terminal GST; dsDNA, one strand shown
T6 sequence: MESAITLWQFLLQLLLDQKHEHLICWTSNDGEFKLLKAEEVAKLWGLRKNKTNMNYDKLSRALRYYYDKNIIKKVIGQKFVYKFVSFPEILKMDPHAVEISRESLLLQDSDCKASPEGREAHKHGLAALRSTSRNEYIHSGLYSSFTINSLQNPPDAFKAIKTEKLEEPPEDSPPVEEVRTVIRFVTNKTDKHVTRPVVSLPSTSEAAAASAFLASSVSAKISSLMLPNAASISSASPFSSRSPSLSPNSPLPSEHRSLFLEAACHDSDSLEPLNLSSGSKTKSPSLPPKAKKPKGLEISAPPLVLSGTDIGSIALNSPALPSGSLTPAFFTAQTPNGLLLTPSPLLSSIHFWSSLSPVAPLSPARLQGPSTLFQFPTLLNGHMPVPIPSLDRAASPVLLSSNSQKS
In short: as §1

[10] = biological target: T7, FEV (Homo sapiens, UniProt Q99581 1-238); conditions: protein: recombinant; tags: N-terminal GST; dsDNA, one strand shown
T7 sequence: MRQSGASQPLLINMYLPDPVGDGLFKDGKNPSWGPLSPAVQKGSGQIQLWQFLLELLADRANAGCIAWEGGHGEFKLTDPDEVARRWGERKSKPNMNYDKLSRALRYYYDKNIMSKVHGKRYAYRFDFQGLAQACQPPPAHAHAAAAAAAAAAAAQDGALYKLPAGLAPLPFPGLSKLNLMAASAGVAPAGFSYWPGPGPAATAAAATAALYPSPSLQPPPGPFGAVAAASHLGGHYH
In short: as §1

[11] = biological target: ETV5 (Homo sapiens, UniProt P41161 1-510); conditions: protein: recombinant; tags: N-terminal GST; dsDNA, one strand shown
ETV5, sequence (P41161 whole entry): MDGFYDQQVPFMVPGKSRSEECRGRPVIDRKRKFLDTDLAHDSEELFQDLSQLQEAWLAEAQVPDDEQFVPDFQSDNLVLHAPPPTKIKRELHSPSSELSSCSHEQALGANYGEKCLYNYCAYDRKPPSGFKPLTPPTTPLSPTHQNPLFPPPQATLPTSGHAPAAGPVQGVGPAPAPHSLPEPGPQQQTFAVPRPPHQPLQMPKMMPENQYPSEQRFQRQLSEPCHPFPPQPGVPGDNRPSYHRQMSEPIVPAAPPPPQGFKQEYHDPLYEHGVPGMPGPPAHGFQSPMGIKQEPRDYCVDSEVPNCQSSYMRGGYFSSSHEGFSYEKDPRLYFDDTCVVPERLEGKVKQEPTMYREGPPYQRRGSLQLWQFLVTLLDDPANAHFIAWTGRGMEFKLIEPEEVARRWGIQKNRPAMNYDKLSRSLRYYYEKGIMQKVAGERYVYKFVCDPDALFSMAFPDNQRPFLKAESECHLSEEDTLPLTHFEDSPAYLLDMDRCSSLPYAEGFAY
In short: as §1

[12] = biological target: HSF1 (Homo sapiens, UniProt Q00613 1-529); conditions: protein: recombinant; tags: N-terminal GST; chain copies: 3; dsDNA, one strand shown
HSF1, sequence (Q00613 whole entry): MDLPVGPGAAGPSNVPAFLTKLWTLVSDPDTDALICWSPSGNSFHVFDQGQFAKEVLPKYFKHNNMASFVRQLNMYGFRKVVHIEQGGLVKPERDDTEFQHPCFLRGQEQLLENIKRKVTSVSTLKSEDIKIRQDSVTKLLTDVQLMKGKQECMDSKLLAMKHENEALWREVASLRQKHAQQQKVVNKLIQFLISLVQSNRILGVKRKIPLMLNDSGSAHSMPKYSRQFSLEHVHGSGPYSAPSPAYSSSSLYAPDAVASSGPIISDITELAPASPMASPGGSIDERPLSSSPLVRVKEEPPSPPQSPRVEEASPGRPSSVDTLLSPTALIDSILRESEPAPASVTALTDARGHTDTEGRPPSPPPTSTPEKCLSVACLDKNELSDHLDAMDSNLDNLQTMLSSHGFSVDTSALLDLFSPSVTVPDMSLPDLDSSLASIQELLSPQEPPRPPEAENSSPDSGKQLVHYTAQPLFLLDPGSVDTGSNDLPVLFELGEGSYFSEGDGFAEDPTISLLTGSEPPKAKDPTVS
In short: as §1

[13] = biological target: T8, SPIC (Homo sapiens, UniProt Q8N5J4 1-248); conditions: protein: recombinant; tags: N-terminal GST; dsDNA, one strand shown
T8 sequence: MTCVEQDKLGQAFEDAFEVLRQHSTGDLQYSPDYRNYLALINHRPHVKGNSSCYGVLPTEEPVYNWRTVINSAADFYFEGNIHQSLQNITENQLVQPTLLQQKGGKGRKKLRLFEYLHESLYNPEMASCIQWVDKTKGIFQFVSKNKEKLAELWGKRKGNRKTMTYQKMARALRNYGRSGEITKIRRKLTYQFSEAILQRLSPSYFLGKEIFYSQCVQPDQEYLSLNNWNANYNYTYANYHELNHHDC
In short: as §1

[14] = biological target: ELF4 (Homo sapiens, UniProt Q99607 1-663); conditions: protein: recombinant; tags: N-terminal GST; dsDNA, one strand shown
ELF4, sequence (Q99607 whole entry): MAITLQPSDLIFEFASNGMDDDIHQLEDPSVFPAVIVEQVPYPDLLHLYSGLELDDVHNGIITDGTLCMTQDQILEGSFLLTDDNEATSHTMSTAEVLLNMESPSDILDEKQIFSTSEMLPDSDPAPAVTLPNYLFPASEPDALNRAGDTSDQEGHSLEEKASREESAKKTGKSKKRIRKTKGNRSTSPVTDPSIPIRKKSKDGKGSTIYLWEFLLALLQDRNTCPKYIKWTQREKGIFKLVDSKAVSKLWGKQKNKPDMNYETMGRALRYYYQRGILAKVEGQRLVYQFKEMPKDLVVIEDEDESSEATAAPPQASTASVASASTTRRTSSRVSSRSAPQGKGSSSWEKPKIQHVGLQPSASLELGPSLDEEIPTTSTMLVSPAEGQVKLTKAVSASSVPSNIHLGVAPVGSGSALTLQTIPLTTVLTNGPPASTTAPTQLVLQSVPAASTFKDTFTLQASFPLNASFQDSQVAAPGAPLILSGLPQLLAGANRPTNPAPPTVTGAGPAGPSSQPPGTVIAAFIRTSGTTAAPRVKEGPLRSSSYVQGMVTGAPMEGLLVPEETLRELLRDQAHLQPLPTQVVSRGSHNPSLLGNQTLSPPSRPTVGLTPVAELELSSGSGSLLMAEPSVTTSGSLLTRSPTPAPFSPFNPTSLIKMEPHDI
In short: as §1

[15] = biological target: T9, ELK4 (Homo sapiens, UniProt P28324-2 1-405); conditions: protein: recombinant; tags: N-terminal GST; dsDNA, one strand shown
T9 sequence: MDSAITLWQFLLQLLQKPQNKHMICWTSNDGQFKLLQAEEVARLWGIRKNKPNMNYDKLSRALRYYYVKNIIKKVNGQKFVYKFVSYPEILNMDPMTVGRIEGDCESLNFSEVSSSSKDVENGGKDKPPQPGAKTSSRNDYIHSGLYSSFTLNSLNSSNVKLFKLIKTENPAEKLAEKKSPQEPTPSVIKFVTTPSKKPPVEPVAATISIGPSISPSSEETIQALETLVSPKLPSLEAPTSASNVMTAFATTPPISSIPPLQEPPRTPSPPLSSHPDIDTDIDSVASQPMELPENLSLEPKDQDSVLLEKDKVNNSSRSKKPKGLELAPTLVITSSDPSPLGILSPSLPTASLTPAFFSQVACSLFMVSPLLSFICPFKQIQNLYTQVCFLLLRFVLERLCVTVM
In short: as §1

[16] = biological target: T10, ETV2 (Homo sapiens, UniProt O00321 1-342); conditions: protein: recombinant; tags: N-terminal GST; dsDNA, one strand shown
T10 sequence: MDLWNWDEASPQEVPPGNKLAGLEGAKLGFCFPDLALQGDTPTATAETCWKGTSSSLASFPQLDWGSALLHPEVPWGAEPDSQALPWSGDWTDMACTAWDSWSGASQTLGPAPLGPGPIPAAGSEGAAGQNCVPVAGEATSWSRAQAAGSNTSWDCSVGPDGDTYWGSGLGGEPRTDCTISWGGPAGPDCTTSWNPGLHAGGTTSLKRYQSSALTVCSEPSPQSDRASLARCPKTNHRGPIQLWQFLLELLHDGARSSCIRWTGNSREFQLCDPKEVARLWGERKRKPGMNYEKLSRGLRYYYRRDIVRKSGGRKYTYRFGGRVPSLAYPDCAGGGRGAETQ
In short: as §1

[17] = biological target: T11, ELF3 (Homo sapiens, UniProt P78545 1-371); conditions: protein: recombinant; tags: N-terminal GST; dsDNA, one strand shown
T11 sequence: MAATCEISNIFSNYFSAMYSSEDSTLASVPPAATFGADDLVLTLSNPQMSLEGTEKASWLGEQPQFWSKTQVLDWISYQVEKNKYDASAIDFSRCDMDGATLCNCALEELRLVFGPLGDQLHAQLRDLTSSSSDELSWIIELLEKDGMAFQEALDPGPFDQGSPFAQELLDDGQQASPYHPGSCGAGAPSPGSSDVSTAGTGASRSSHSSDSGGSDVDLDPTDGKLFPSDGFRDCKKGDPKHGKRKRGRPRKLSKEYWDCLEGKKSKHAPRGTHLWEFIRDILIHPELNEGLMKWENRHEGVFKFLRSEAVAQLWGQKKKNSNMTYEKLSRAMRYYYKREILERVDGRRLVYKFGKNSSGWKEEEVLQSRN
In short: as §1

[18] = biological target: CRX (Homo sapiens, UniProt O43186 1-299); conditions: protein: recombinant; tags: N-terminal GST; dsDNA, one strand shown
CRX, sequence (O43186 whole entry): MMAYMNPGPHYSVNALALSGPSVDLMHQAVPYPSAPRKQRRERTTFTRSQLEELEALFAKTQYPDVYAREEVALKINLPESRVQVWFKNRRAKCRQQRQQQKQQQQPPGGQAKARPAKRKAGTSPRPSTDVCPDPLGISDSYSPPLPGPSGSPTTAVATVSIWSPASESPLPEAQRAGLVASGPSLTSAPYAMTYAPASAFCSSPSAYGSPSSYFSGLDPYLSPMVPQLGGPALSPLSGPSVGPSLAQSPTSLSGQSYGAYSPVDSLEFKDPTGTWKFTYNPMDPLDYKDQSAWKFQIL
In short: as §1

[19] = biological target: ETV1 (Homo sapiens, UniProt P50549 1-477); conditions: protein: recombinant; tags: N-terminal GST; dsDNA, one strand shown
ETV1, sequence (P50549 whole entry): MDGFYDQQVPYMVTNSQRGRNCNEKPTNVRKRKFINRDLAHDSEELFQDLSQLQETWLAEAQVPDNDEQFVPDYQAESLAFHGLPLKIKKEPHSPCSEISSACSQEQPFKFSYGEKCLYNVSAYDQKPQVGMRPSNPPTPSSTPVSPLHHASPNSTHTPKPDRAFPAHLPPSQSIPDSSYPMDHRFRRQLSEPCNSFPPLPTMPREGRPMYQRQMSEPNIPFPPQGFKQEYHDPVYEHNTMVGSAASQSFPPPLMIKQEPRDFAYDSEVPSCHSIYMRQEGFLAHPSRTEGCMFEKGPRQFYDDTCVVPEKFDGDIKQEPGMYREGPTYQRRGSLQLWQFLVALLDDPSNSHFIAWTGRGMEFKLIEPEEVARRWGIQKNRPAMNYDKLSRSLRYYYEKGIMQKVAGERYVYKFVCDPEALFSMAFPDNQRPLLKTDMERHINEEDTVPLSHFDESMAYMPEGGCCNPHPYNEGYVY
In short: as §1

Sequence: GATCCC
- binding signal [1]: 1.16 fold enrichment (6-mer frequency, TF over GST control)
- binding signal [2]: 1.16 fold enrichment (6-mer frequency, TF over GST control)
- binding signal [3]: 1.15 fold enrichment (6-mer frequency, TF over GST control)
- binding signal [4]: 1.23 fold enrichment (6-mer frequency, TF over GST control)
- binding signal [5]: 1.27 fold enrichment (6-mer frequency, TF over GST control)
- binding signal [6]: 1.17 fold enrichment (6-mer frequency, TF over GST control)
- binding signal [7]: 1.11 fold enrichment (6-mer frequency, TF over GST control)
- binding signal [8]: 1.17 fold enrichment (6-mer frequency, TF over GST control)
- binding signal [9]: 1.14 fold enrichment (6-mer frequency, TF over GST control)
- binding signal [10]: 1.18 fold enrichment (6-mer frequency, TF over GST control)
- binding signal [11]: 1.13 fold enrichment (6-mer frequency, TF over GST control)
- binding signal [12]: 1.22 fold enrichment (6-mer frequency, TF over GST control)
- binding signal [13]: 1.22 fold enrichment (6-mer frequency, TF over GST control)
- binding signal [14]: 1.26 fold enrichment (6-mer frequency, TF over GST control)
- binding signal [15]: 1.2 fold enrichment (6-mer frequency, TF over GST control)
- binding signal [16]: 1.23 fold enrichment (6-mer frequency, TF over GST control)
- binding signal [17]: 1.18 fold enrichment (6-mer frequency, TF over GST control)
- binding signal [18]: 1.32 fold enrichment (6-mer frequency, TF over GST control)
- binding signal [19]: 1.22 fold enrichment (6-mer frequency, TF over GST control)
